Reference: PubChem BioAssay (NCI)
About 83,000 compounds went through this panel and 20% of them were active in at least one assay; those are over-represented in the sample as a whole.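 Negative percent growth values reflect cell death: -40 means 40% of the cells present at the start died, and -100 means all died.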 Values without a mark were called inactive. The source made the active and inactive calls.

system: NCI/ADR-RES ovarian; assay: NCI-60 one-dose screen, 48 h (100 = growth as untreated, 0 = no growth, -100 = all killed); details: 10 µM unless noted
Description: Growth inhibition of the NCI/ADR-RES human […] tumor cell line is measured as a screen for anti-cancer activity. Cells are grown in 96 well plates and exposed to the test compound for 48 hours. Compounds are tested at a single concentration, which is 10^-5 M for most compounds. The reported endpoint is percent growth (GI% or GIPRCNT), where numbers from 0 - 100% represent growth inhibition, and numbers from -100% - 0 represent cell death. For example, a value of 40 represents 60% growth inhibition. A value of 0 means no net growth occurred over the course of the experiment. A value of -40 indicates 40% of cells at the beginning of the experiment died by the end of the experiment. A value of -100 means all cells are dead at the end of the experiment.
NCI-60 Human Tumor Cell Lines Screen was performed using the standard one-dose NCI protocol, which is described in more detail at https://dtp.cancer.gov/discovery_development/nci-60/default.htm.
Compounds with GIPRCNT values below 10 were considered active. Activity score was based on GIPRCNT using the following formula: […]
Score is 0 for GIPRCNT values of 100 or above, 50 for GIPRCNT values of 0, and 100 for GIPRCNT values of -100.

SMILES | growth
Cc1ccc(-c2nnc(COc3ccc(-c4nnc(N)s4)cc3)o2)cc1 | 95%
CC(C)(C)[Si](C)(C)OC1[C@@H](CNC(=O)NC(=O)CCl)O[C@@H](n2cnc3c(N)ncnc32)[C@H]1O[Si](C)(C)C(C)(C)C (stereo not given in full) | -30.4% (active)
C=CC[P+](c1ccccc1)(c1ccccc1)c1ccccc1 | 112%
CCN(c1ccc(C(=O)N2CCN(c3ccccc3)CC2)cc1)S(C)(=O)=O | 108%
CCCCCCCCCCCCSC1=CC(=O)C=CC1=O | 59.8%
COc1cc(C(F)(F)F)ccc1-c1cc(-c2ccc(F)cc2)n[nH]1 | 91.5%
COc1ccc(-c2csc3c2-n2cccc2C3=O)cc1O | -25.4% (active)
Cc1ccc2nc(NC(=O)CSC(=S)N3CCN(Cc4ccccc4)CC3)sc2c1 | 22.6%
COc1cc2nc(N3CCC[C@H](NC4=CC(=O)c5ccccc5C4=O)C3)nc(N)c2cc1OC | 29.4%
COc1ccc(CSc2nc3cc(OC)c(OC)cc3c(=O)n2-c2ccc(Cl)cc2)cc1 | 101%
CCOC(=O)c1cc2c(n(C)c1=O)-c1cnn(-c3ccc(OC)cc3)c1CC2 | 114%
Brc1ccc(Br)nn1 | -32.5% (active)
Cc1ccc2c(N/N=C\c3ccco3)cc(C)nc2n1 | 71.8%
CCCCC(O)Cn1ncc(C(=O)OCC)c1NC(=O)NCc1ccccc1C(F)(F)F (stereo not given) | 98.7%
COc1ccc(/C=N\N2CCOCC2)cc1OC1CCCC1 | 106%
COc1cc2cc(Oc3ccc(NC(=O)Nc4cccc(C(F)(F)F)c4)cc3)c(C)nc2cc1OCCN1CCCCC1 | 20.1%
O=C(N/N=C(\CS(=O)(=O)c1ccccc1)c1cc2ccccc2oc1=O)c1ccccc1 | 107%
c1ccc(-c2n(Cc3ccc4ccccc4c3)c3ccccc3[n+]2Cc2ccc3ccccc3c2)cc1 | 46.4%
O=c1oc2ccccc2cc1-c1csc(N=Nc2c(O)[nH]c3ccc(Br)cc23)n1 | 103%
Cc1c(C(=O)Nc2nc(-c3ccccc3)cs2)nnn1-c1cccc2ccccc12 | 65.1% [50 µM]

SMILES | growth
COc1ccc(OC2=CC(=O)c3ccc(C)nc3C2=O)cc1 | 87.5%
O=C1c2ccccc2-c2cn(Cc3ccccc3)c3cccc(c23)C1c1cccnc1 (stereo not given) | 26.5%
COC(=O)[C@@H]1CCCN1C(=O)[C@@H]1CCCN1C(=O)[C@@H](Cc1c[nH]c2ccccc12)NC(=S)Nc1cc(C(F)(F)F)cc(C(F)(F)F)c1 | 99.8%
O=C1CC(c2ccsc2)c2snc(-c3ccc(Cl)cc3)c2N1 (stereo not given) | 16.8%
COc1ccc(-n2ncc3c2ccc2cc(S(=O)(=O)c4ccccc4)c(=O)n(C)c23)cc1 | 77.3%
CCOC(=O)C(CC(c1ccccc1)N1CCCCC1)[N+](=O)[O-] (stereo not given) | 61.4%
COc1cccc(OC(=O)c2ccccc2)c1OC(=O)c1ccccc1 | 9.73% (active)
O=C(Nc1nc2ccccc2[nH]1)C(=O)Nc1nc2ccccc2[nH]1 | 98.7%
COc1nc2c(cc1S(=O)(=O)c1ccccc1)CCc1c-2cnn1-c1ccccc1Cl | 70.2%
CC1=CN2C(=NC3=C(CCCC/C3=C\c3ccccc3)C2c2ccccc2)S1 (stereo not given) | 100%
CC1(C)CC(=O)C2=C(C1)Nc1cc3c(cc1C2c1ccc(F)cc1)OCO3 (stereo not given) | 90.7%
COc1ccccc1/C=C/C(=O)/C=C/c1ccccc1O | -19.4% (active)
CCCCCCCCCCCCCCn1c2ccccc2c2c3c(c4c5cc(OC)ccc5oc4c21)C(=O)NC3=O | 107%
COc1cc(/C=C/C(=O)C2=C(/C=C/c3ccc(O)c(OC)c3)NC(=O)NC2c2ccc(O)c(OC)c2)ccc1O (stereo not given) | 107%
Cn1c(=O)c(S(=O)(=O)c2ccccc2)cc2ccc3c(cnn3-c3ccc(Cl)cc3)c21 | 81.5%
O=C1OCC2=C1C(c1ccc3c(c1)OCO3)CC(=O)N2c1cccc(Cl)c1 (stereo not given) | 98.9%
ONc1nc(NO)c2[nH]cnc2n1 | 74.7%
CCCCCCCC/C=C\CCCCCCCCOc1cccc(CC(=O)NCC[N+]2(C)CCCCC2)c1 | 102%
CC1SC(c2ccc(Cl)cc2)N(CCc2cccs2)C1=O (stereo not given) | -11% (active)
C[C@@H](Oc1cc(-c2cnn(C3CC4(CNC4)C3)c2)cnc1N)c1c(Cl)ccc(F)c1Cl | 91.3%
